Source: PubChem BioAssay
aSyn 5UTR act: Activators working through SNCA 5'UTR binding (MLPCN); activity score, % (tested at 7.5 µM), hits read low; alpha-synuclein 5'UTR reporter, activators screen; 300,000 tested, 7.1% active; in the data active = activity score below about -60%
Starred values were filed as active, the others as inactive. A selection follows.

SMILES	aSyn 5UTR act
COc1ccc(C(=O)/C=C/c2ccc(OC)cc2OC)c(O)c1	-283*
Cc1ccc(C(=O)Nc2ccccc2C(=O)NC(C(=O)O)C(C)C)cc1 (stereo unspecified)	-69*
O=C(CN1CC(=O)Nc2ccccc21)Nc1ccc(F)c(F)c1	-94*
Cc1ccc(-c2nnc(NC(=O)c3ccc([N+](=O)[O-])o3)o2)c(C)c1	-64*
Cn1c(-c2ccccc2)cc2c3no[n+]([O-])c3ccc21	-69*
Cc1cc2ncn(/N=C/c3ccc([N+](=O)[O-])s3)c2cc1C	-117*
O=C(Nc1nc2ccc(F)cc2s1)c1ccc(N2CCCC2=O)cc1	-155*
Oc1c(CN2CCN(c3ccccc3)CC2)cc(Br)c2cccnc12	85
O=S(=O)(Nc1ccc(-c2nc3cccnc3s2)cc1)c1cccs1	-89*
Cc1ccc(C(=O)Nc2ccc3c(c2)OCCO3)cc1	89
CCOC(=O)C/C(=N\Nc1ncnc2ccccc12)c1ccccc1	-139*
COc1ccc(NC(=O)c2cnc(SC)nc2)cc1	-124*
Cn1c(SCc2ccccc2Cl)nnc1-c1cnccn1	-92*
O=C(Nc1nccs1)c1ccc(-c2ccccc2[N+](=O)[O-])o1	-135*
Clc1ccccc1-c1ncc(-c2ccccc2)o1	-143*
Cc1ccc(N/C=C/C(=O)c2cccs2)cc1C	-180*
N#CC(=C1CCCC1)c1nc(-c2ccccc2)cs1	-187*
Cn1ccsc1=NC(=O)c1ccc([N+](=O)[O-])o1	-161*
O=C(Nc1cc(Br)ccc1O)c1cc(-c2cccs2)on1	-147*
c1ccc2c(CCNc3ncnc4nc[nH]c34)cccc2c1	-92*
CCOC(=O)C1CCN(Cc2c(O)ccc3ccccc23)CC1	-108*
Cc1ccc2nc(-c3cccc(S(=O)(=O)N(C)C)c3)cn2c1	-171*
CCCN1C/C(=C/c2ccc3c(c2)OCO3)C(=O)/C(=C/c2ccc3c(c2)OCO3)C1	-105*
COc1ccc(-c2csc(-c3cccs3)n2)c(OC)c1	-126*
Cc1cccc(OCc2nc3ccccc3n2C)c1	-140*
SMILES	aSyn 5UTR act
COc1ccc2c(=O)c3c(=O)n(-c4ccccc4)c(-c4ccc(C)cc4)nc3oc2c1	-79*
COc1ccccc1N=C(C)C1=C(O)CC(c2ccccc2)CC1=O (stereo unspecified)	122
O=C(OCc1nnc(-c2ccccc2)o1)C12CC3CC(CC(Br)(C3)C1)C2	-105*
O=C(O)c1ccc(Nc2nc(-c3cccnc3)cs2)cc1	-88*
CC(=O)Nc1ccc(N2N=C(C)C(N=Nc3ccccc3)C2=O)cc1 (stereo unspecified)	-98*
O=C(CCc1ccccc1)n1nc(-c2ccccc2)nc1NCc1ccco1	-67*
Cc1nc(NC(=O)c2ccccc2)sc1Cc1ccc2c(c1)OCO2	-69*
C=CCNC(=O)c1c(Br)cnn1-c1ccc(C)cc1	-88*
Cc1ccc(C(=O)NC2=NCCS2)cc1	-118*
CCc1ccc(C(O)(CC(C)C)C(CN2CCOCC2)c2ccccc2)cc1 (stereo unspecified)	57
O=C(N/N=C/c1ccc[nH]1)c1sc2ccccc2c1Cl	-105*
COc1ccc(CNC(=O)Nc2cccc(C)c2)cc1	-153*
OCc1ccc(N=Nc2ccccc2)cc1	-84*
O=C(N/N=C/c1cc(Br)cs1)c1c[nH]c2ccccc12	-68*
Cc1ccccc1OCc1nnc(SCC(=O)Nc2ccc3nc(SCC(=O)Nc4ccccc4)sc3c2)n1C	-70*
O=C(Nc1ccc2oc(-c3cccc(F)c3)nc2c1)c1ccccc1F	-120*
COc1ccc2c(c1)[nH]c1c(=O)n(CCC3=CCCCC3)cnc12	-99*
Cn1c(SCC(=O)c2ccccc2)nnc1-c1cnccn1	-67*
Nc1c(N=Nc2ccccc2F)c(=O)[nH]n1-c1ccccc1	-125*
c1ccc2c(CCNc3ncnc4nc[nH]c34)c[nH]c2c1	-73*
COc1ccc(-c2cc(-c3c(O)c(OC)c4occc4c3OC)[nH]n2)cc1OC	-71*
CCCc1nn(C)c(C(=O)Nc2ccc(C)c(C)c2)c1Cl	-102*
COC(=O)c1sc(NC(=S)NC(=O)c2cccc(Br)c2)nc1C	-104*
N#Cc1ccccc1N/C=C/C(=O)c1ccc(Cl)cc1	-169*
CC(C)Oc1cccc(-c2cc(C(=O)N3CCN(c4ncccn4)CC3)c3ccccc3n2)c1	-64*
SMILES	aSyn 5UTR act
COc1ccc(/C=C/C(=O)c2c(O)cc(C)oc2=O)c(OC)c1	-230*
Cc1ccc2cc3cc(C(=O)N4CCCCC4C)oc3nc2c1 (stereo unspecified)	-200*
N/C(=N/OC(=O)c1ccccc1Cl)c1nonc1N	-85*
COc1ccc(-c2noc(-c3ccccc3Cl)n2)cc1OC	-180*
COc1ccccc1NC(=O)Nc1nc2ccc(S(N)(=O)=O)cc2s1	-183*
CCOC(=O)c1sc(NC(=S)NC(=O)C2CC2)cc1C	-85*
Cc1ccc(/C(N)=N/OC(=O)COc2ccccc2Cl)cc1	-95*
Cc1ccc(NC(=O)c2cc(-c3ccccc3O)n[nH]2)cc1Cl	-110*
Nc1c(C(=O)N2CCCC2)sc2nc(-c3ccccc3)ccc12	-190*
O=C(Nc1nnc(SCc2ccccc2)s1)c1cccs1	-67*
CCN(CC)C(=O)C(C)N(C#N)c1nc(Cl)nc(N(C)C)n1 (stereo unspecified)	-122*
Cc1ccc(C(=O)Nc2cc3c(cc2Cl)OCCCO3)cc1	-145*
CC(C)CC1NC(=O)N(CC(=O)c2ccc3c(c2)OCCO3)C1=O (stereo unspecified)	-115*
CC(=O)NC(c1ccco1)c1ccc2cccnc2c1O (stereo unspecified)	77
COc1ccc(-c2cccc(C(=O)Nc3cccc(C(=O)O)c3)c2)cc1	-149*
CCc1ccc(NC(=O)c2ccccc2SC)cc1	-177*
Cc1ccc(OCc2nc(-c3cccs3)no2)c([N+](=O)[O-])c1	-64*
C/C(Cn1nnc([N+](=O)[O-])n1)=N\NC(=O)c1ccccc1	-73*
O=C(Nc1nc2c(s1)CCc1ccccc1-2)c1ccco1	-140*
COc1cccc(NC(=O)Nc2ccc(C)c(Cl)c2)c1	-157*
CC(=O)Oc1ccc2cc(-c3nc4ccccc4n3C)c(=O)oc2c1	-226*
O=C(Nc1cccc(-c2ccc(N3CCOCC3)nn2)c1)c1ccccc1	-80*
Cn1c(NC(=O)/C=C/c2ccccc2)cc(=O)n(C)c1=O	-253*
COc1cc(/C=N/O)ccc1OCc1ccc(C(=O)O)cc1	116
Cc1c(C(=O)NCC(C)C)sc2nc(-c3ccc(F)cc3)cn12	-128*
SMILES	aSyn 5UTR act
O=C(Nc1ccc2oc(-c3ccccc3)nc2c1)c1cc(-n2cnnc2)ccc1Cl	-64*
c1coc(C2Nc3ccccc3-c3nc4ccccc4n32)c1 (stereo unspecified)	-93*
O=C(N/N=C/c1ccc([N+](=O)[O-])o1)c1cc(-c2ccc(-c3ccccc3)cc2)nc2ccccc12	76
O=C(Nc1ccc2c(c1)OCO2)c1ccc(Br)s1	-240*
Cc1ccc(NC(=O)N/C=C/c2ccccc2)cc1	-92*
CC#CC#Cc1cccc(=O)o1	-116*
c1ccn2cc(CSc3nnc4ccccn34)nc2c1	-90*
NC(=S)Nc1cccc2cc3ccccc3cc12	-101*
COc1ccc(-n2c(=S)[nH]c3cc(C(=O)Nc4ccc(C)c(F)c4)ccc3c2=O)c(OC)c1	-73*
Cc1ccc(OCCOc2cccc(Br)c2)c([N+](=O)[O-])n1	-190*
COc1cc(CNc2ccc3[nH]c(=O)[nH]c3c2)ccc1OCc1ccc(F)cc1	-91*
O=c1[nH]c(N/N=C\c2ccc3c(c2)OCO3)nc2ccccc12	-161*
O=C(Nc1ccc(O)cc1)c1cc2ccccc2c(=O)s1	-114*
C/C(N)=C(/C#N)C(=O)CSc1nn(-c2ccc(Cl)cc2)c(=S)s1	-74*
